Test system: CIT
Details: concentration: 1 μM, replicates: in singlicate; n = 1
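Also: KINOMEscan kinase panel screen.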

Row | SMILES | %Inh [%]
1 | O=c1cc(N2CCOCC2)nc2n(Cc3cccc(Cl)c3Cl)c(C3CC3)nn12 [GSK2358994] | 0
2 | CCc1nc(-c2cccc(C)c2)c(-c2ccnc(NCc3ccccc3)c2)s1 | 29
3 | COc1cc2c(cc1OCCN1CCN(C)CC1)ncc1c3ccc(C#N)cc3[nH]c21 | 99.2
4 | NCC(NC(=O)c1cc(-c2cn[nH]c2)c(-c2ccnc3[nH]ccc23)s1)c1ccccc1.O=C(O)C(F)(F)F.O=C(O)C(F)(F)F (stereo not drawn) [GSK1325775] | 96.6
5 | O=c1cc(N2CCOCC2)nc2n(Cc3cccc4ccccc34)ccn12 [GSK2333389] | 9
6 | O=C(Nc1n[nH]c2cc(-c3cccc(F)c3)ccc12)C1CC1 [SB-735464] | 20
7 | C[C@@H](Oc1cc(-n2cnc3ccc(NC(=O)NC(C)(C)C)cc32)sc1C(N)=O)c1ccccc1Cl [GSK346294] | 0
8 | Cn1ccc2ncnc(Oc3ccc(NC(=O)Nc4ccncc4)c(Cl)c3)c21 | 18
9 | Nc1nc(-c2ccc3c(N)n[nH]c3c2)cc(N2CCCC2)n1 [GSK2227430] | 0
10 | O=C(NOCC1CC1)c1ccc(F)c(F)c1Nc1ccc(I)cc1Cl | 0
11 | Cn1cc(-c2ccc3c(c2)CCN3C(=O)Cc2ccccc2Cl)c2c(N)ncnc21 [GSK2608885] | 65
12 | COc1ccc(S(=O)(=O)NC2CCN(c3cc(C)nc(Nc4cccc(C#N)c4)n3)CC2)cc1.O=C(O)C(F)(F)F [GSK1653539] | 0
13 | Cc1ccc(C(=O)NCC(N)=O)cc1-n1c(C)cc(OCc2ccc(F)cc2F)c(Br)c1=O | 8
14 | N#Cc1ccc(-c2cc(-c3c[nH]nc3-c3ccccn3)ccn2)cc1 [GW693028] | 35
15 | Fc1ccc(-c2ncn(CCCN3CCOCC3)c2-c2cccnc2)cc1 [SB-211743] | 0
16 | COc1cc2ncn(-c3cc(OCc4sccc4Cl)c(C(N)=O)s3)c2cc1OC [GSK448459] | 27
17 | O=C(NCCNc1ccnc(Nc2ccc(F)cc2)n1)c1cc2ccccc2s1 [GSK1379874] | 22

Row | SMILES | %Inh [%]
18 | CCc1ccnc(/C=C/c2n[nH]c3cc(Sc4ccccc4C(=O)NC)ccc23)c1 | 0
19 | Cc1nnc(-c2ccc3ncc(-c4ccc(S(C)=O)cc4)n3c2)o1 (stereo not drawn) | 38
20 | CCn1cnc2c(N)ncnc21 [GW345098] | 6
21 | Nc1nccc(-c2c(-c3ccc(F)cc3)ncn2C2CCN(CC(F)(F)F)CC2)n1 [SB-236560] | 66
22 | O=C(NCCNc1ccnc(Nc2ccc(F)cc2)n1)Nc1ccccc1F [GSK1379880] | 47
23 | O=c1cc(N2CCOCC2)nc2n(Cc3cccc(C(F)(F)F)c3)ccn12 [GSK2297543] | 27
24 | COc1ccc(Nc2nccc(N3CCC(NC(=O)Nc4cc(C)ccc4C)C3)n2)cc1 (stereo not drawn) [GSK1379741] | 5
25 | O=C1NC(=O)C(N2CCc3ccccc32)=C1c1cccc(Cl)c1 [SB-408010] | 0
26 | Cc1c(Cn2c(C)nn3c(=O)cc(N4CCOC(C)C4)nc23)cccc1C(F)(F)F (stereo not drawn) [GSK2344444] | 9
27 | Fc1ccc(-c2ncn(CCCN3CCOCC3)c2-c2ccccn2)cc1 [SB-211742] | 8
28 | Cc1c2ccc(N(C)c3ccnc(Nc4cccc(S(N)(=O)=O)c4)n3)cc2nn1Cc1ccccc1.Cl.Cl [GW787226] | 6
29 | CC(C)(C)n1cnc2c(N)ncnc21 [SKF-97359] | 32
30 | COCCNC(=O)c1ccc(-c2cc(C(=O)NC3CC3)cc(F)c2C)cc1 [GW868318] | 1
31 | Cc1cccc(-c2nc(Nc3ccc4ncsc4c3)c3ccccc3n2)n1 [GW867588] | 13
32 | CN(C(=O)c1ccc(-c2cc(-c3c[nH]nc3-c3ccccn3)ccn2)cc1)C1CCOCC1 [GW810083] | 5
33 | Cc1ccc(NC(=O)c2ccnc(N3CCN(C)CC3)c2)cc1-c1ccc(C(=O)NCC2CC2)cc1 [GW775604] | 0

Test system: CLK1
Details: concentration: 1 μM, replicates: in singlicate; n = 1

Row | SMILES | %Inh [%]
34 | O=c1cc(N2CCOCC2)nc2n(Cc3cccc(Cl)c3Cl)c(C3CC3)nn12 [GSK2358994] | 27
35 | CCc1nc(-c2cccc(C)c2)c(-c2ccnc(NCc3ccccc3)c2)s1 | 0
36 | COc1cc2c(cc1OCCN1CCN(C)CC1)ncc1c3ccc(C#N)cc3[nH]c21 | 96.7
37 | NCC(NC(=O)c1cc(-c2cn[nH]c2)c(-c2ccnc3[nH]ccc23)s1)c1ccccc1.O=C(O)C(F)(F)F.O=C(O)C(F)(F)F (stereo not drawn) [GSK1325775] | 74
38 | O=c1cc(N2CCOCC2)nc2n(Cc3cccc4ccccc34)ccn12 [GSK2333389] | 48
39 | O=C(Nc1n[nH]c2cc(-c3cccc(F)c3)ccc12)C1CC1 [SB-735464] | 12
40 | C[C@@H](Oc1cc(-n2cnc3ccc(NC(=O)NC(C)(C)C)cc32)sc1C(N)=O)c1ccccc1Cl [GSK346294] | 18
41 | Cn1ccc2ncnc(Oc3ccc(NC(=O)Nc4ccncc4)c(Cl)c3)c21 | 0
42 | Nc1nc(-c2ccc3c(N)n[nH]c3c2)cc(N2CCCC2)n1 [GSK2227430] | 26
43 | O=C(NOCC1CC1)c1ccc(F)c(F)c1Nc1ccc(I)cc1Cl | 0
44 | Cn1cc(-c2ccc3c(c2)CCN3C(=O)Cc2ccccc2Cl)c2c(N)ncnc21 [GSK2608885] | 25
45 | COc1ccc(S(=O)(=O)NC2CCN(c3cc(C)nc(Nc4cccc(C#N)c4)n3)CC2)cc1.O=C(O)C(F)(F)F [GSK1653539] | 20
46 | Cc1ccc(C(=O)NCC(N)=O)cc1-n1c(C)cc(OCc2ccc(F)cc2F)c(Br)c1=O | 0
47 | N#Cc1ccc(-c2cc(-c3c[nH]nc3-c3ccccn3)ccn2)cc1 [GW693028] | 22
48 | Fc1ccc(-c2ncn(CCCN3CCOCC3)c2-c2cccnc2)cc1 [SB-211743] | 24
49 | COc1cc2ncn(-c3cc(OCc4sccc4Cl)c(C(N)=O)s3)c2cc1OC [GSK448459] | 39
50 | O=C(NCCNc1ccnc(Nc2ccc(F)cc2)n1)c1cc2ccccc2s1 [GSK1379874] | 29

Row | SMILES | %Inh [%]
51 | CCc1ccnc(/C=C/c2n[nH]c3cc(Sc4ccccc4C(=O)NC)ccc23)c1 | 0
52 | Cc1nnc(-c2ccc3ncc(-c4ccc(S(C)=O)cc4)n3c2)o1 (stereo not drawn) | 0
53 | CCn1cnc2c(N)ncnc21 [GW345098] | 30
54 | Nc1nccc(-c2c(-c3ccc(F)cc3)ncn2C2CCN(CC(F)(F)F)CC2)n1 [SB-236560] | 0
55 | O=C(NCCNc1ccnc(Nc2ccc(F)cc2)n1)Nc1ccccc1F [GSK1379880] | 24
56 | O=c1cc(N2CCOCC2)nc2n(Cc3cccc(C(F)(F)F)c3)ccn12 [GSK2297543] | 17
57 | COc1ccc(Nc2nccc(N3CCC(NC(=O)Nc4cc(C)ccc4C)C3)n2)cc1 (stereo not drawn) [GSK1379741] | 14
58 | O=C1NC(=O)C(N2CCc3ccccc32)=C1c1cccc(Cl)c1 [SB-408010] | 0
59 | Cc1c(Cn2c(C)nn3c(=O)cc(N4CCOC(C)C4)nc23)cccc1C(F)(F)F (stereo not drawn) [GSK2344444] | 29
60 | Fc1ccc(-c2ncn(CCCN3CCOCC3)c2-c2ccccn2)cc1 [SB-211742] | 8
61 | Cc1c2ccc(N(C)c3ccnc(Nc4cccc(S(N)(=O)=O)c4)n3)cc2nn1Cc1ccccc1.Cl.Cl [GW787226] | 0
62 | CC(C)(C)n1cnc2c(N)ncnc21 [SKF-97359] | 14
63 | COCCNC(=O)c1ccc(-c2cc(C(=O)NC3CC3)cc(F)c2C)cc1 [GW868318] | 18
64 | Cc1cccc(-c2nc(Nc3ccc4ncsc4c3)c3ccccc3n2)n1 [GW867588] | 1
65 | CN(C(=O)c1ccc(-c2cc(-c3c[nH]nc3-c3ccccn3)ccn2)cc1)C1CCOCC1 [GW810083] | 23
66 | Cc1ccc(NC(=O)c2ccnc(N3CCN(C)CC3)c2)cc1-c1ccc(C(=O)NCC2CC2)cc1 [GW775604] | 0

— PMC5540273 (PLoS ONE, 2017)
